Laboratory results as given in PubChem BioAssay AID489008 (National Center for Advancing Translational Sciences (NCATS), 2010).
Inconclusive results are not listed. Calls of active or inactive are those of the source. Calls follow the shape of the dose curve; as a rule, active = well fitted inhibition curve with a large enough effect; inconclusive = small, poorly fitted or top-dose-only effect; inactive = flat fitted curve, though single readings scatter.

Molecular target: Ferritin light chain (Equus caballus) (UniProt P02791)
Sequence (P02791 2-175 limits assumed): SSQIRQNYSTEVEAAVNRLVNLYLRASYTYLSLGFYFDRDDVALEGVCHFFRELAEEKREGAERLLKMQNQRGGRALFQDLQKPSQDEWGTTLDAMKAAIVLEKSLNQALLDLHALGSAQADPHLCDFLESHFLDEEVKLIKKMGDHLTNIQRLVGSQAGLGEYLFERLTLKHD
Test: Confirmation Assay for Identification of Novel General Anesthetics; also: nearly all actives have a fitted effect of over 40% in size
Conditions: apoferritin 1-aminoanthracene fluorescence displacement
Outline: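 Horse apoferritin (10 uM) pre-loaded with 1-AMA (50% saturated, PBS) exposed to compounds 10 min at room temperature; loss of 1-AMA fluorescence (380/535 nm) scaled between free and bound ligand, curves fitted with Hill equation.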
Potency is read from the fitted curve at half-maximal effect.

Potency, active:
Cc1ccc(-c2ccc(=O)n(CC(=O)NCCC(C)C)n2)cc1 5.01 µM
Cc1ccc(NC2CCCN(C(=O)c3cccs3)C2)cc1C (centres undefined) 15.8 µM
CCN(CC)C(=S)SCC(=O)c1ccccc1 28.2 µM
Nc1ccc2nc(SCc3cccc(F)c3)sc2c1 28.2 µM
Cc1cccc(C(=O)N2CCCCCC2)c1 22.4 µM
ClC1(Cl)CC1CSc1nc2ccccc2[nH]1 (centres undefined) 15.8 µM
O=C(Nc1ccc(F)c(Cl)c1)N1CCCCCC1 7.94 µM
Oc1ccc(C(=S)N2CCCCC2)cc1Cl 17.8 µM
O=C(COC(=O)CC1CC2CCC1C2)NC(=O)NC1CCCC1 (centres undefined) 15.8 µM
Cc1ccc(OCc2cc(C(=O)NC3CCc4ccccc43)no2)cn1 (centres undefined) 17.8 µM
Cc1c(Br)cc(C(=O)N2CCCCCC2)c(C)c1C 17.8 µM
O=C(CC12CC3CC(CC(C3)C1)C2)Nc1nncs1 10 µM
CC(Nc1ccccc1)c1cccnc1 (centres undefined) 15.8 µM
O=C(Cn1sc2ccccc2c1=O)NC12CC3CC(CC(C3)C1)C2 15.8 µM
O=C(CO/N=C/c1ccc(OC(F)F)cc1)NC1CCCCCC1 11.2 µM
N#Cc1ccccc1NCc1ccccc1 11.2 µM
CC1Cc2ccccc2N1C(=O)CSc1nnnn1C (centres undefined) 28.2 µM
Nc1nnc(COc2cccc(C(F)(F)F)c2)s1 15.8 µM
Cc1cc(OCC(=O)N(C)C2CCCCC2)cc(C)c1Cl 35.5 µM
